# PubChem BioAssay (NCATS)
# “And” between values parts separate entries of the source, which are not always exact repeats. Equal values may be shown once. Inconclusive results are not listed. A call without a number means that no potency is given here. A structure can be active in one record and inactive in another. The source made the active and inactive calls. Unless noted, calls follow the shape of the dose curve; as a rule, active = well fitted curve in the direction sought with a large enough effect; inconclusive = small, poorly fitted or top-dose-only effect, or another doubt; inactive = no such curve, though single readings can be large; an effect the other way counts as inactive or inconclusive.
# What was measured:
# [1] = system: Zika virus NS2B-NS3 protease; assay: Primary screen GU AMC qHTS for Zika virus inhibitors (AID 1347154); also: nearly all actives have a fitted effect of over 70% in size
# How it was run: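 Unlinked Zika NS2B hydrophilic domain/NS3 protease domain noncovalent complex (25 nM final) in 10 mM Tris-HCl pH 8.0, 0.01% Tween 20, with AMC peptide substrate. Fluorescence (ex 340, em 450 nm) change over 15 min, room temperature; percent inhibition fitted to 4-parameter Hill equation.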
# [2] = Primary qHTS for small molecule stabilizers of the endoplasmic reticulum resident proteome: Secreted ER Calcium Modulated Protein (SERCaMP) assay (AID 1508630)
# How it was run: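 GLuc-SERCaMP-expressing SH-SY5Y cells, pretreated 16 h with compound, are challenged with thapsigargin to empty ER calcium stores; after 4 h, coelenterazine is added directly to the medium and luminescence is imaged.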
# [3] = target: Cytochrome P450 1A2 (Homo sapiens) (UniProt P05177); assay: p450-cyp1a2 (AID 410; calls by dose curve; also: potency is read from the fitted curve at half-maximal effect)
# How it was run: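 20nM CYP1A2 with 100uM Luciferin-ME (at Km) in 100mM KPO4; compound preincubated 10 min, NADPH regeneration added, 60 min at room temperature. Luciferin quantified by luminescence after detection reagent; normalized to 57 uM furafylline.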
# [4] = NFAT Signaling Pathway (AID 444; active = well fitted curve in either direction with a large enough effect, not every such curve was filed as active;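 also: carbachol stimulus at about its EC50 of 1 µM final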); conditions: Jurkat NFAT-bla M1, carbachol, beta-lactamase ratio, 5 h
# How it was run: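 Jurkat cells carrying an NFAT-driven β-lactamase reporter and co-transfected muscarinic M1 receptor were treated with compound plus carbachol (1 uM final, an EC50 level) for 5 h at 37 °C. CCF4 loading followed for 1 h at RT; 460/530 nm ratio gave %activity.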
# [5] = target: Glucocorticoid receptor (Homo sapiens) (UniProt P04150); assay: GR-GFP Redistribution (AID 450;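 active = compounds whose dose series gives a full or clear partial fitted curve of increased nuclear translocation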; also: potency is read from the fitted curve at half-maximal effect); conditions: U2OS GR-GFP nuclear translocation, laser cytometry, 2 h
# [6] = target: Glucocorticoid receptor (Homo sapiens) (UniProt P04150); assay: GR-EFC Redistribution (AID 451; calls by dose curve; also: potency is read from the fitted curve at half-maximal effect); conditions: CHO-K1 GR-EFC translocation, beta-gal luminescence, 2 h
# How it was run: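 CHO-K1 cells stably expressing nuclear-localized β-gal enzyme acceptor and GR fused C-terminally to the enzyme donor fragment; ligand-driven nuclear translocation restores β-gal by complementation. Compounds titrated up to 46 uM final, 2 h at 37 °C; luminescence read.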
# [7] = target: Mitogen-activated protein kinase 10 (Mus musculus) (UniProt Q61831); assay: JNK3 AlphaScreen Assay (AID 530; active = well fitted curve in either direction with a large enough effect, not every such curve was filed as active;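 also: kinase came from lysate of stimulated human HepG2 cells; signal reports phosphorylation of biotinylated GST-cJun 1-79 at Ser73 with 10 µM ATP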)
# How it was run: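 Inhibitors reduce antibody binding to phosphorylated biotin-cJun, lowering AlphaScreen luminescence. Lysates from HepG2 cells pre-activated by IL-1beta plus TNF-alpha supplied JNK3; compounds were titrated.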
# [8] = target: 3',5'-cyclic-AMP phosphodiesterase 4B (Homo sapiens) (UniProt Q07343); assay: qHTS Assay for Inhibitors of PDE-IV (AID 607; active = well fitted activation curve with a large enough effect in the main read-out, with a control signal flat, not every such curve was filed as active)
# How it was run: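 ACTOne HEK293 cells carry a modified cAMP-gated CNG channel and express endogenous PDE4; plated 1000 cells/well, compounds up to 22.9 uM final. Membrane-potential dye fluorescence (ex 535/em 590) was read; parental cells received 10 uM forskolin + 100 uM RO 20-1724.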
# [9] = target: Guanine nucleotide-binding protein G(i) subunit alpha-1 (Homo sapiens) (UniProt P63096); assay: qHTS Assay for Inhibitors of RGS12 GoLoco Motif Activity (Green Fluorophore) (AID 879);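 also: negative values mean loss of peptide binding seen as reduced polarization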
# How it was run: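 Fluorescence polarization assay: 50 nM Gαi1 with 10 nM FITC-labeled RGS12 GoLoco peptide in 10 mM Tris pH 7.5, 150 mM NaCl, 0.1 mM GDP, 0.05% NP40, 10 min at room temperature with compound.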
# [10] = qHTS Assay for Identification of Small Molecule Antagonists for NFkB Signaling Pathway (AID 895; active = well fitted inhibition curve with a large enough effect in the signal ratio, with a control signal flat, not every such curve was filed as active; the % refers to the signal ratio)
# How it was run: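 NFkB-bla ME-180 cervical carcinoma cells with beta-lactamase reporter under NFkB response element; compounds added, then TNF alpha at 10 pM final (EC50), 5 h at 37 C. LiveBLAzer substrate 2 h, room temperature; emission 460/530 nm at 405 nm excitation.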
# [11] = target: Cytochrome P450 2C19 (Homo sapiens) (UniProt P33261); assay: qHTS Assay for Inhibitors and Substrates of Cytochrome P450 2C19 (AID 899); also: nearly all actives have a fitted effect of over 60% in size; also: potency is read from the fitted curve at half-maximal effect
# How it was run: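 NADPH-dependent conversion of Luciferin-H EGE (10uM, at KM) by 5nM enzyme in 50mM KPO4, 60 min at 37C following 10 min compound preincubation. Stopped with luciferin detection buffer; luminescence read after 20 min.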
# [12] = qHTS Assay for Identification of Small Molecule Agonists for Hypoxia Response Element Signaling Pathway (AID 914; active = well fitted activation curve with a large enough effect in the signal ratio, with a control signal flat, not every such curve was filed as active; the % refers to the signal ratio); conditions: ME-180 (cervical carcinoma) HRE-bla reporter, beta-lactamase ratio, CoCl2, 17 h; activation: stronger effect = higher value
# How it was run: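 A beta-lactamase reporter under hypoxia response element control in ME-180 cells served as the system. Compound titrations plus EC50 CoCl2 ran 17 h at 37 degrees Celsius; AC50 values were fitted from %Activity.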
# [13] = qHTS Assay for Identification of Small Molecule Agonists for Thrombopoietin (TPO) Signaling Pathway (AID 917)
# How it was run: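 Activators of TPO signaling were sought in murine Ba/F3 cells transfected with the human receptor, using a luciferase gene driven by the Glycoprotein IIb promoter; 24-hr compound exposure at 37 C alongside 26 pM TPO, in IL-3-free medium.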
# [14] = target: Muscarinic acetylcholine receptor M1 (Rattus norvegicus) (UniProt P08482); assay: qHTS Assay for Antagonists of Acetylcholine Muscarinic M1 Receptor: Measurement of IP-One Response (AID 944); also: nearly all actives have a fitted effect of over 75% in size
# How it was run: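 CHO cells stably expressing rat M1, pretreated 10 min with compound, then stimulated 30 min with carbachol at EC80 (200 nM) in LiCl-containing buffer pH 7.4; IP1 accumulation read by HTRF competition (665/620 nm).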
# [15] = target: Pyruvate kinase (Leishmania mexicana) (UniProt Q27686); assay: qHTS Validation Assay for Inhibitors of Leishmania Mexicana Pyruvate Kinase (AID 945)
# How it was run: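 Compounds are tested as eight-point concentration series. Reactions contain 0.2 nM LmPYK E451W, 0.5 mM PEP, 0.1 mM ADP, 7 mM MgCl2 and 50 mM KCl at pH 7.2, run 1 h at room temperature, then read by PKLight luminescence.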
# [16] = target: Alpha-galactosidase (Coffea arabica) (UniProt Q42656); assay: Counterscreen for Glucocerebrosidase Inhibitors: qHTS Assay for Coffee Bean alpha-Galactosidase at pH 4.5 (AID 957)
# How it was run: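 Coffee bean enzyme (2 nM) with 80 uM 4-methylumbelliferyl alpha-D-galactopyranoside in 50 mM citric acid, 0.005% Tween-20, pH 4.5, 20 min at room temperature; compounds 0.7 nM–77 uM. Stopped at pH 10, fluorescence 365/440 nm; AC50 from Hill fits.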
# [17] = target: Alpha-galactosidase A (Homo sapiens) (UniProt P06280); assay: Counterscreen for Glucocerebrosidase Inhibitors: qHTS Assay for Human alpha-Galactosidase at pH 4.5 (AID 992)
# How it was run: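 Enzyme at 2 nM final was combined with compound (0.7 nM to 77 uM) and 80 uM 4-methylumbelliferyl alpha-D-galactopyranoside in 50 mM citric acid, 0.005% Tween-20, pH 4.5. After 20 min at room temperature, fluorescence was read (Ex 365/Em 440 nm); AC50 came from Hill fits.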
# [18] = target: Alpha-galactosidase (Coffea arabica) (UniProt Q42656); assay: Counterscreen for Glucocerebrosidase Inhibitors: qHTS Assay for Coffee Bean alpha-Galactosidase at pH 5.9 (AID 998)
# How it was run: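 Green coffee bean enzyme (2 nM final) was incubated with compounds (0.7 nM–77 uM) and 4-methylumbelliferyl alpha-D-galactopyranoside (80 uM) in citrate buffer pH 5.9, 20 min at room temperature. High-pH stop; fluorescence 365/440 nm; AC50 from Hill fits.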
# [19] = qHTS Assay for Lipid Storage Modulators (AID 1519; calls by dose curve); conditions: Drosophila S3 cells, BODIPY lipid droplet/cell ratio, laser cytometry, cells loaded with oleic acid
# How it was run: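 Cells seeded at 5,000 per well were treated with compounds over a concentration series and loaded with oleic acid (400 uM, as added). Lipid droplet fluorescence (488 nm excitation, 500-530 nm channel) was read by laser-scanning cytometry and normalized to 20 uM Triacsin C.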
# [20] = target: DNA dC->dU-editing enzyme APOBEC-3G (Homo sapiens) (UniProt Q9HC16); assay: qHTS for inhibitors of Vif-A3G interactions: Validation (AID 588379)
# How it was run: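 HeLa cells stably expressing Vif and A3G-eYFP, 700 cells/well, incubated overnight at 37 deg C, then exposed to compound overnight at 37 deg C. Inhibition of Vif-mediated degradation read as increased yellow fluorescence (Ex 488/Em 500-530) by laser-scanning cytometry.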
# [21] = AP1 Signaling Pathway (AID 357; active = well fitted curve in either direction with a large enough effect, not every such curve was filed as active;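 also: ME-180 reporter cells stimulated with EGF at its EC50 level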)
# How it was run: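 A ratiometric CCF4 readout (405 nm excitation; 460 and 530 nm emission) quantified AP-1-driven beta-lactamase in ME-180 cells after 5 h with compound and EC50 EGF; AC50 values were derived for activators and inhibitors.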
# [22] = target: Cytochrome P450 2D6 (Homo sapiens) (UniProt P10635); assay: qHTS Assay for Inhibitors and Substrates of Cytochrome P450 2D6 (AID 891);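 also: luciferin methyl ether substrate demethylated by CYP2D6 with NADPH regeneration; nearly all actives have a fitted effect of over 60% in size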
# How it was run: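 Human CYP2D6 (5 nM) with 30 uM Luciferin-ME EGE (at Km) in 100 mM KPO4, compound preincubated 10 min, then NADPH regeneration system for 60 min at room temperature. Luciferin read by luminescence; normalized to 1.43 uM quinidine.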
# [23] = target: Ubiquitin carboxyl-terminal hydrolase 1 (Homo sapiens) (UniProt O94782); assay: Inhibitors of USP1/UAF1: Pilot qHTS (AID 504865);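 also: rhodamine fluorescence freed from ubiquitin-rhodamine substrate followed over time; top concentration of the series differs between compounds; nearly all actives have a fitted effect of over 35% in size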
# How it was run: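 1nM USP1/UAF1 + cpd, 15 min RT; start w/ Ub-Rho 150nM final; kinetic FL 480/540 nm, 6 reads q60 s. Buffer 50mM HEPES pH 7.8, 0.5mM EDTA, 1mM TCEP, 0.01% Tween-20, 0.1 mg/ml BSA.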
# [24] = measured here: cell count channel max response
# [25] = measured here: lipid channel max response
# Sequence of Glucocorticoid receptor (Homo sapiens) (P04150 whole entry, looked up, the tested form may be a part): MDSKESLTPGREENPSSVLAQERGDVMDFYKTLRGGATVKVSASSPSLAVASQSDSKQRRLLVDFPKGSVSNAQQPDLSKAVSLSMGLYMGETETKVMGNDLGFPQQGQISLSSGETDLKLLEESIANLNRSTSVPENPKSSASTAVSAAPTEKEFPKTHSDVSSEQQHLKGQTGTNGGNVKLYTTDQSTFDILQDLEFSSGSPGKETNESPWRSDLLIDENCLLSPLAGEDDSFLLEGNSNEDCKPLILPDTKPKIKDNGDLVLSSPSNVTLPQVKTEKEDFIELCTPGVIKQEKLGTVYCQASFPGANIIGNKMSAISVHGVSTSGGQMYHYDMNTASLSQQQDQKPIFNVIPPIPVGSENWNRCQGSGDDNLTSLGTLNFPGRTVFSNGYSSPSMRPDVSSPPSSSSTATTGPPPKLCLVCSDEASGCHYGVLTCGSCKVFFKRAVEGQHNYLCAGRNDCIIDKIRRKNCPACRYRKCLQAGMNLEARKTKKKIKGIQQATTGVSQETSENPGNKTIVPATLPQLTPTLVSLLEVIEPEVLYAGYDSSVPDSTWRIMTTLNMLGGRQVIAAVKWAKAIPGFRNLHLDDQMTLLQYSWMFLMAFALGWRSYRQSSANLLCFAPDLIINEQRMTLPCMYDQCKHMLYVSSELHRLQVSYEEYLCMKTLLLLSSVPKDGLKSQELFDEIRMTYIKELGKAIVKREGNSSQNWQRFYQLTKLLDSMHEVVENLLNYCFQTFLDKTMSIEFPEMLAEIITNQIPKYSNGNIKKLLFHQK
# Sequence of DNA dC->dU-editing enzyme APOBEC-3G (Homo sapiens) (Q9HC16 whole entry, looked up): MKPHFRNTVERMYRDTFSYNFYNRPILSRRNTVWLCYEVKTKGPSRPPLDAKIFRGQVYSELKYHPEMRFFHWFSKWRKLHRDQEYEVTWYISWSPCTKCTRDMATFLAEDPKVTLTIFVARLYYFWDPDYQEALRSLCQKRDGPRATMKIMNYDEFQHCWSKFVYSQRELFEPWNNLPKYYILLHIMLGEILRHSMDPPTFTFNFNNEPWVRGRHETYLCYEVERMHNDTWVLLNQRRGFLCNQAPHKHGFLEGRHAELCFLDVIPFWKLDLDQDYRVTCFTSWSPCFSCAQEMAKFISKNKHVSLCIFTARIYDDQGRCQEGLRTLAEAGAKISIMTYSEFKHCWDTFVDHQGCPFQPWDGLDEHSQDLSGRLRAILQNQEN
# Sequence of Cytochrome P450 1A2 (Homo sapiens) (P05177 whole entry, looked up): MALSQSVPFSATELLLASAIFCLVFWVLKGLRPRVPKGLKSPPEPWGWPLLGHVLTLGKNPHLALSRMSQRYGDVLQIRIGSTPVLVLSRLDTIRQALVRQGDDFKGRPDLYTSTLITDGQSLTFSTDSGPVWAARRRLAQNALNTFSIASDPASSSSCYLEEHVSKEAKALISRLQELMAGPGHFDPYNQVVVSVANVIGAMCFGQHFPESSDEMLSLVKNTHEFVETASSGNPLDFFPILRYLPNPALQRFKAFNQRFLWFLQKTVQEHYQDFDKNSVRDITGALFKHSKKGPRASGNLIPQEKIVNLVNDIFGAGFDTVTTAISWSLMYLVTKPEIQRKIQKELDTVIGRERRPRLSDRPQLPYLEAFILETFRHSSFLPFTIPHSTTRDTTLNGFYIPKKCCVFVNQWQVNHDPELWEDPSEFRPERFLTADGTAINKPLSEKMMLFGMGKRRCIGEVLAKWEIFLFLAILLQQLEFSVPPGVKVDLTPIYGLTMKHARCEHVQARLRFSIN
# Sequence of 3',5'-cyclic-AMP phosphodiesterase 4B (Homo sapiens) (Q07343 whole entry, looked up): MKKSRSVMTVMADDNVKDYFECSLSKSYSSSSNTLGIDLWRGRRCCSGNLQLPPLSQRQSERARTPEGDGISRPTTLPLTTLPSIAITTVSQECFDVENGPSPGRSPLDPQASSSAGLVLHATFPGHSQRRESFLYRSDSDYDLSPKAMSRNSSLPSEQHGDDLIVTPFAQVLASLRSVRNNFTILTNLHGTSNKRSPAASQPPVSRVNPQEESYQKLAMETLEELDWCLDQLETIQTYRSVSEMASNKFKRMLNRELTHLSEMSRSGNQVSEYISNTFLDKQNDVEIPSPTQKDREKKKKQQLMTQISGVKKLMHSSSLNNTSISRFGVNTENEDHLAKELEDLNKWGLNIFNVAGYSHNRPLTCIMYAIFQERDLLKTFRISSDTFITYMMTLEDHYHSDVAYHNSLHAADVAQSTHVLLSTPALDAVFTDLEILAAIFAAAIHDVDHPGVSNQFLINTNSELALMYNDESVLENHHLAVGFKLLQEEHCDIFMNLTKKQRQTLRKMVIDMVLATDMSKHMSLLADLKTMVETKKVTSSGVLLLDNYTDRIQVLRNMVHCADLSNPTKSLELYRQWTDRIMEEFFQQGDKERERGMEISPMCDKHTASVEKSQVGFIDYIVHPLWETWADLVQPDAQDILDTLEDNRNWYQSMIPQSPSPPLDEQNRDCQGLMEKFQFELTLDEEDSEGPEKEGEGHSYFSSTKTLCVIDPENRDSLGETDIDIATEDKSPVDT
# Sequence of Cytochrome P450 2C19 (Homo sapiens) (P33261 whole entry, looked up): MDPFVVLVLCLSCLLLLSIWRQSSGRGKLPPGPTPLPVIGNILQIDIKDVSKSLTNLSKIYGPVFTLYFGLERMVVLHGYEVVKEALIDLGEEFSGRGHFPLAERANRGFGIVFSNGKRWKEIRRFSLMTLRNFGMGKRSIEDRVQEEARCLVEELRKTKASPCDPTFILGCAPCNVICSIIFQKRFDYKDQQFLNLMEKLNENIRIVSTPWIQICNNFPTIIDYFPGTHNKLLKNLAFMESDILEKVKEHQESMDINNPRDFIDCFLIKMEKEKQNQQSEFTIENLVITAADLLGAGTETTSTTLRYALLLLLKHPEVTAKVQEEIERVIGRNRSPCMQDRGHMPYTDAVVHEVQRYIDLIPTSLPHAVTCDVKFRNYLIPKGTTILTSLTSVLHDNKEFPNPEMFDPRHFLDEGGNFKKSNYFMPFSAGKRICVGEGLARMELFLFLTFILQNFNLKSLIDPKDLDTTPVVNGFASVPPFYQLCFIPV
# Sequence of Alpha-galactosidase (Coffea arabica) (Q42656 whole entry, looked up): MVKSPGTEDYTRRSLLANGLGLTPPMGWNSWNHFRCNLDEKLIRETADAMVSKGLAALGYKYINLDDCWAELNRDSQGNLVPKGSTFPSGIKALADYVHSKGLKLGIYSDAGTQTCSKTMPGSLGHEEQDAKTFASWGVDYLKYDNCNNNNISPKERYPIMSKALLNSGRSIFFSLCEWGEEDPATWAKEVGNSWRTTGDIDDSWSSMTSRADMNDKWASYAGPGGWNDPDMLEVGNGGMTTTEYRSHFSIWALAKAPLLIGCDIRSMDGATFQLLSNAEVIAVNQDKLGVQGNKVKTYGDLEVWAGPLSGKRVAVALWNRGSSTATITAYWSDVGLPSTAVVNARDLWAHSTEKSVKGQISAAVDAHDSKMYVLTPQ
# Sequence of Alpha-galactosidase A (Homo sapiens) (P06280 whole entry, looked up): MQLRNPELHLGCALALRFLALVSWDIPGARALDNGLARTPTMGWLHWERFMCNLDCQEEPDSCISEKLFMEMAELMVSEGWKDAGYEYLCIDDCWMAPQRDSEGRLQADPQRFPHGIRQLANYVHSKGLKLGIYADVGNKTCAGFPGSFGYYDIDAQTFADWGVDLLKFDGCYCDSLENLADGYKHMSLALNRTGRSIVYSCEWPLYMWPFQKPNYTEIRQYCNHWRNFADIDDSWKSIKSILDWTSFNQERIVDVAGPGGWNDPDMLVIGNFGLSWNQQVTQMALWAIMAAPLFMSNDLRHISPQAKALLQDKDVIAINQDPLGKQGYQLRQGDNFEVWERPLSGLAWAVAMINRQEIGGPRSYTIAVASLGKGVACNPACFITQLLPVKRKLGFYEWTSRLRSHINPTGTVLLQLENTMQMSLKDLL
# Sequence of Ubiquitin carboxyl-terminal hydrolase 1 (Homo sapiens) (O94782 whole entry, looked up): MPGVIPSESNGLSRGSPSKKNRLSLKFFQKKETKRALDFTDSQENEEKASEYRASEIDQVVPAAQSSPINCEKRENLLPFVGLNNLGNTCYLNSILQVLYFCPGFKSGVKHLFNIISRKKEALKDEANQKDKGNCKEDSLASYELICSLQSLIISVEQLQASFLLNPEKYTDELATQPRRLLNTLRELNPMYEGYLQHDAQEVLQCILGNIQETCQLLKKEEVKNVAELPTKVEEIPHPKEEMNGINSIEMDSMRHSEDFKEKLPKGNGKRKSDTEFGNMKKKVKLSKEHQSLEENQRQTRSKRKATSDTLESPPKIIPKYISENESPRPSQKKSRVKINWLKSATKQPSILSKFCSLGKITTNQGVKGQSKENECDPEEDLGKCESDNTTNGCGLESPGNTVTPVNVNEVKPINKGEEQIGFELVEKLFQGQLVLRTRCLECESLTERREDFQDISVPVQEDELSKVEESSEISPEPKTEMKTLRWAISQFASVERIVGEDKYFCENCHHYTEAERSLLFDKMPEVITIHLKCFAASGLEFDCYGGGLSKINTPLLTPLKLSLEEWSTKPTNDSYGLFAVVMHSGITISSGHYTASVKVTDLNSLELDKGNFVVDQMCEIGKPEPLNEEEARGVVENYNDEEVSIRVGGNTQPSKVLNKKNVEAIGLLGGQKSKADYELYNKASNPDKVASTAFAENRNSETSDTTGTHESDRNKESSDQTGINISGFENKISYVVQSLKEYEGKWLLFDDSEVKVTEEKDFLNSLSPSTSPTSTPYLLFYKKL
# Sequence of Guanine nucleotide-binding protein G(i) subunit alpha-1 (Homo sapiens) (P63096 whole entry, looked up): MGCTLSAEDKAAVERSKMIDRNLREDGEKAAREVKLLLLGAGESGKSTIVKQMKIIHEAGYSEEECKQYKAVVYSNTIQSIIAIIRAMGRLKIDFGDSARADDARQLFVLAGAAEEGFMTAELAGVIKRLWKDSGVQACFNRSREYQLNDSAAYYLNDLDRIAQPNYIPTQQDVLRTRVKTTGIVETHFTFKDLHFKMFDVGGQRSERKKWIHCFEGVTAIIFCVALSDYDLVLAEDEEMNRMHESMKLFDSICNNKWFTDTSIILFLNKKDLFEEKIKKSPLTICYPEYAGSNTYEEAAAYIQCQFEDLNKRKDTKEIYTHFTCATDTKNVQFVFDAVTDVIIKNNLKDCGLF
smiles,measurement,setting,value
COc1ccc2[nH]cc(CCNCc3ccc(Br)cc3)c2c1,Potency,[1],inactive
same,Potency,[2],inactive
COc1cccc2c1C13CC[N+]4(CC5CC5)CO[C@]1(CCC(=O)C3)C4C2,Potency,[1],inactive
same,Potency,[2],inactive
Cc1o[nH]c(=O)c1C[C@H](N)C(=O)O,Potency,[3],inactive and 31.6 µM (active)
same,"activity change, negative = inhibition",[4]; at 38 µM (top of the series),-2.02% (inactive)
same,Potency,[5],> 46 µM (inactive)
same,Potency,[6],> 46 µM (inactive)
same,outcome,[7],inactive
same,Potency,[8],inactive
same,outcome,[9],inactive
same,Potency,[10],inactive
same,Potency,[11],2.51 µM (active)
same,activation,[12],7.13% (inactive)
same,outcome,[13],inactive
same,Potency,[14],inactive
same,outcome,[15],inactive
same,outcome,[16],inactive
same,outcome,[17],inactive
same,outcome,[18],inactive
same,"activity change, negative = inhibition",[19]; at 57.5 µM (top of the series),5.07% (inactive) and 0.872% (inactive) and 1.49% (inactive)
same,max response,[19]; [24],9.71% and 20.6% and -4.26%
same,max response,[19]; [25],15.4% and 23.1% and -1.44%
same,Potency,[20],inactive
same,Potency,[1],inactive
same,Potency,[2],inactive
NC[C@@H](CC(=O)O)c1ccc(Cl)cc1,outcome,[21],inactive
same,Potency,[3],inactive
same,"activity change, negative = inhibition",[4]; at 17.2 µM (top of the series),-1.76% (inactive)
same,"activity change, negative = inhibition",[4]; at 38 µM (top of the series),-6.39% (inactive)
same,Potency,[5],> 20.6 µM (inactive) and > 46 µM (inactive)
same,Potency,[6],> 20.6 µM (inactive) and > 46 µM (inactive)
same,outcome,[7],inactive
same,Potency,[8],inactive
same,Potency,[22],inactive
same,Potency,[11],inactive
same,"activity change, negative = inhibition",[19]; at 25.7 µM (top of the series),0.101% (inactive)
same,max response,[19]; [24],11.7%
same,max response,[19]; [25],10.6%
same,Potency,[20],inactive
same,Potency,[1],inactive
same,Potency,[2],inactive
O=C(O)Cc1cccnc1C(=O)O,Potency,[5],> 46 µM (inactive)
same,Potency,[6],> 46 µM (inactive)
same,outcome,[7],inactive
same,"activity change, negative = inhibition",[19]; at 57.5 µM (top of the series),3.53% (inactive)
same,max response,[19]; [24],-8.51%
same,max response,[19]; [25],-2.88%
same,Potency,[23],inactive
same,Potency,[1],inactive
same,Potency,[2],inactive
CSCC[C@H](NC(=O)[C@H](Cc1ccccc1)NC(=O)CNC(=O)CNC(=O)[C@@H](N)Cc1ccc(O)cc1)C(=O)O,"activity change, negative = inhibition",[1],-0.9% [at 6.83 µM] (inactive)
same,"activity change, negative = inhibition",[2],-26.7% [at 3.88 µM] (inactive)
CCCCC/C=C\C/C=C\C/C=C\C=C\[C@H](CCCC(=O)O)OO,"activity change, negative = inhibition",[1],7.53% [at 0.59 µM] (inactive)
same,"activity change, negative = inhibition",[2],-17.5% [at 0.478 µM] (inactive)
